The values below come from PubChem BioAssay (NCATS).

Experiment [1] addresses Mitogen-activated protein kinase 10 (Mus musculus) (UniProt Q61831). Description: JNK3 AlphaScreen Assay (AID 530; active = well fitted curve in either direction with a large enough effect, not every such curve was filed as active;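 note: kinase came from lysate of stimulated human HepG2 cells; signal reports phosphorylation of biotinylated GST-cJun 1-79 at Ser73 with 10 µM ATP; series mostly up to about 57 µM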). An outline of the steps: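 Room-temperature AlphaScreen kinase assay; pre-activated HepG2 lysate as JNK3 source, biotin-GST-cJun(1-79) substrate, 10 uM ATP, compound 15 min preincubation.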
Experiment [2] deals with Cytochrome P450 3A4 (Homo sapiens) (UniProt P08684). Description: qHTS Assay for Activators of Cytochrome P450 3A4 (AID 885). Note: nearly all actives have a fitted effect of over 65% in size. In outline:
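Signal was normalized against complete inhibition by 57 uM ketoconazole. The reaction used 20nM CYP3A4 with 25uM Luciferin-PPXE, 10-min compound preincubation and a 60-min NADPH-supported step at RT.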
(In general: Quantitative high-throughput screening tests each substance at several concentrations.)

In experiment [3] the target is Calcium and integrin-binding protein 1 (Homo sapiens) (UniProt Q99828). Description: Primary qHTS for Identification of Calcium Integrin Binding Protein 1 (CIB1) Competitor (AID 1508620).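 Note: GST tagged CIB1 binding a fluorescein labelled alphaIIb integrin peptide tracer; top concentration of the series differs between compounds.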 In outline: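 CIB1-GST (1 uM final) and compound incubated 15 min at room temperature before adding FITC-alphaIIb peptide tracer (100 nM final). Competition for binding read by fluorescence polarization (ex 480, em 540) after another 15 min at room temperature.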

Experiment [4] can be described thus: qHTS for Inhibitors of Ubiquitin-specific Protease USP2a Using CHOP2 as the Reporter: K633 Counterscreen (AID 652168). Note: series mostly up to about 57 µM. In outline: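 Cell-free interference counterscreen without USP2a: compounds pinned into enzyme-free buffer (20 mM Tris pH 8, 2 mM beta-mercaptoethanol, 0.05% Chaps), then DiUb K48-4IQF substrate added (100 nM stock); fluorescence read kinetically, Ex 525/Em 598.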

Experiment [5] can be described thus: qHTS for Inhibitors of Ubiquitin-specific Protease USP2a Using CHOP2 as the Reporter: Cytotox Assay (AID 652170). Note: nearly all actives have a fitted effect of over 70% in size. Note: potency is the fitted concentration of half-maximal effect. An outline of the steps:
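HCT116 human colon cancer cells, 600 per well in DMEM with 10% FBS, exposed to compounds for 72 hr at 37 deg C. ATP measured by CellTiter-Glo luminescence, normalized to DMSO cells and no-cell background.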

For experiment [6], the target named is Ubiquitin carboxyl-terminal hydrolase 2 (Homo sapiens) (UniProt O75604). Description: qHTS for Inhibitors of Ubiquitin-specific Protease USP2a Using CHOP2 as the Reporter: K484 Substrate (AID 652173).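 Note: cleavage of internally quenched K48 di-ubiquitin substrate measured as rising fluorescence over time; nearly all actives have a fitted effect of over 70% in size.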 Note: potency is the fitted concentration of half-maximal effect. In outline: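 USP2 (dispensed at 5 nM) was pinned with compounds, then DiUb K48 internally quenched fluorescent substrate (dispensed at 100 nM) was added. The buffer was 20 mM Tris pH 8, 2 mM beta-mercaptoethanol and 0.05% CHAPS. Cleavage was read kinetically as rising fluorescence, Ex 525/Em 598.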

Records with an inconclusive call do not appear. Entries that show only a call come without a potency. Active and inactive are the calls of the source. Unless noted, calls come from the whole dose curve; as a rule, active = well fitted curve in the direction sought with a large enough effect; inconclusive = small, poorly fitted or top-dose-only effect, or another doubt; inactive = no such curve, though single readings can be large; an effect the other way counts as inactive or inconclusive.

Sequence of Calcium and integrin-binding protein 1 (Homo sapiens) (Q99828 whole entry, looked up): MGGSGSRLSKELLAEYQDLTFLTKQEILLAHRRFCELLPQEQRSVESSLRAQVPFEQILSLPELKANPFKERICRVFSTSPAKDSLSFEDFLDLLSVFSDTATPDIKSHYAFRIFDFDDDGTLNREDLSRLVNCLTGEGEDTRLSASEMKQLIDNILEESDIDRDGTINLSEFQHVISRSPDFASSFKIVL
Sequence of Ubiquitin carboxyl-terminal hydrolase 2 (Homo sapiens) (O75604 whole entry, looked up): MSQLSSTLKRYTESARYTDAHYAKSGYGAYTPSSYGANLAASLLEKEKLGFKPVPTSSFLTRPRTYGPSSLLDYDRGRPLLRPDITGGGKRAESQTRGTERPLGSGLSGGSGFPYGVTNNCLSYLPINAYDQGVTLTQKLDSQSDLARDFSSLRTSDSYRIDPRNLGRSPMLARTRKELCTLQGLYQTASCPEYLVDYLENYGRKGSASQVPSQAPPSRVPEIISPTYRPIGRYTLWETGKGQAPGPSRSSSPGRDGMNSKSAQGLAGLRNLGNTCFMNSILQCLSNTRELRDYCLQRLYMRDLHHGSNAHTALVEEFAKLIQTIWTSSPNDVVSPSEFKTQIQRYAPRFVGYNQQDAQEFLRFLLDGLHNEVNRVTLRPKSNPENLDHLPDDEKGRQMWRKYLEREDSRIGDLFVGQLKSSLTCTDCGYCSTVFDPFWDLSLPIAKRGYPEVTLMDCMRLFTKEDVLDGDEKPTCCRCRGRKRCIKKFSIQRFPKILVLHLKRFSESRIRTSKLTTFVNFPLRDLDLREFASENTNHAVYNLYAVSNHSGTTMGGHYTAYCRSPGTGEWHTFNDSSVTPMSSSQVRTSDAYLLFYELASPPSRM
Sequence of Cytochrome P450 3A4 (Homo sapiens) (P08684 whole entry, looked up): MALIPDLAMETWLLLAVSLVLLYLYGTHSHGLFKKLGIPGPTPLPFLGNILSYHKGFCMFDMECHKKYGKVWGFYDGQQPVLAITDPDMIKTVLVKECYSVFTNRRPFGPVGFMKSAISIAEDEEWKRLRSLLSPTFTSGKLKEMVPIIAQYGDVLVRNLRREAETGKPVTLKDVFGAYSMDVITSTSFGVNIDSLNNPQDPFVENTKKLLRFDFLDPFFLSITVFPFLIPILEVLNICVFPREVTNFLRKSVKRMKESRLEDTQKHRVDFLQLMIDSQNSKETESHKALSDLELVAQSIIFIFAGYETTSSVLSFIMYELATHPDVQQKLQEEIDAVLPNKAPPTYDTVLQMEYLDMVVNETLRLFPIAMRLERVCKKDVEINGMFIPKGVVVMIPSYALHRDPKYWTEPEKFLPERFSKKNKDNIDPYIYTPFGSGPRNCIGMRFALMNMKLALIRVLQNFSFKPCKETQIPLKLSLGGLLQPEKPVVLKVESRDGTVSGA

Consider `CCCn1c(C)nc2c(N(CCOC)CCOC)nc(C)nc21`, for which, in experiment [1], the compound was called inactive. Further, the Potency result in experiment [2] and in experiment [3] was “inactive” throughout.

In the case of `Cc1nc(NC2CCCCC2)c2nc(-c3ccccc3)n(CCCN3CCCCC3C)c2n1` (stereo unspecified), the compound was classed as inactive in experiment [1]. Also, the Potency result in experiment [2] and in experiment [3] was “inactive” each time.

Consider `CCCCNc1nc(C)nc2c1nc(-c1ccccc1)n2CC1CCN(C)CC1`, for which, in experiment [1], the result was inactive. Further, the Potency result in experiment [2] and in experiment [3] was “inactive” throughout.

With `COCCN(CCOC)c1nc(C)nc2c1nc(-c1ccccc1)n2CCCN(C)C`, the compound was called inactive in experiment [1]. Besides, the Potency entry in experiment [2] and in experiment [3] was “inactive” in each case.

For the compound `CCN(CC)CCCC(C)n1c(-c2ccccc2)nc2c(NC3CCCCC3)nc(C)nc21` (stereo unspecified), the compound was classed as inactive in experiment [1]. In addition, the Potency result in experiment [2] and in experiment [3] was “inactive” each time.

Take `CCCn1c(-c2ccc(F)cc2)nc2c(NCCCN(CC)CC)nc(C)nc21`: the compound was called inactive in experiment [1]. The Potency entry in experiment [2] and in experiment [3] was “inactive” throughout.

Take `CCN(CC)CCCn1c(-c2ccccc2)nc2c(NCc3ccccc3)nc(C)nc21`: the call in experiment [1] was inactive. In addition, the Potency entry in experiment [2] and in experiment [3] was “inactive” throughout.

Take `CCCn1c(-c2ccc(F)cc2)nc2c(N3CCN(C)CC3)nc(C)nc21`: the outcome in experiment [1] was inactive. The Potency entry in experiment [2] and in experiment [3] was “inactive” throughout.

Regarding `CCCn1c(-c2ccc(F)cc2)nc2c(NCCN3CCCCC3)nc(C)nc21`, in experiment [1], the call was inactive. For the same compound, the Potency entry in experiment [2] and in experiment [3] was “inactive” in each case.

For the compound `CCS(=O)(=O)N1CCC(C(=O)Nc2ccc(S(=O)(=O)Nc3nccs3)cc2)CC1`, the result in experiment [4] was inactive. For the same compound, the Potency entry in experiment [3] is “inactive”.

For the compound `Cc1nc(N2CCOCC2)c2nc(-c3ccccc3)n(CC(C)(C)CN(C)C)c2n1`, the compound was called inactive in experiment [1]. For the same compound, the Potency entry in experiment [2] and in experiment [3] was “inactive” each time.

For the compound `CC(C)C1CCC(C(=O)Nc2ccc(S(=O)(=O)Nc3nccs3)cc2)CC1` (stereo unspecified), the result in experiment [4] was inactive. Besides, the Potency result in experiment [5] and in experiment [3] was “inactive” each time. Moreover, in experiment [6], the Potency is 10.9 µM (active).

In the case of `COc1ccc(NC(=O)c2cc(-c3ccc(C)c(C)c3)nc3ccccc23)cc1`, the call in experiment [4] was inactive. The Potency entry in experiment [3] was “inactive”.

As to `Cc1ccc(-c2cc(C(=O)Nc3ccccn3)c3ccccc3n2)cc1C`, the compound was called inactive in experiment [4]. Also, the Potency result in experiment [5] and in experiment [3] was “inactive” throughout.

Regarding `O=C(Nc1ccc(S(=O)(=O)Nc2nccs2)cc1)C1CCC2(CC1)CC2`, the result in experiment [4] was inactive. The Potency result in experiment [5] and in experiment [3] was “inactive” in each case.

For the compound `Cc1ccc(S(=O)(=O)Nc2cnccc2C(=O)Nc2ccc(N3CCOCC3)cc2)cc1`, in experiment [4], the result was inactive. For the same compound, the Potency entry in experiment [3] is “inactive”.

Regarding `Cc1ccc(S(=O)(=O)Nc2cnccc2C(=O)Nc2ccncc2)cc1`, the result in experiment [4] was inactive. Besides, the Potency entry in experiment [5], in experiment [6] and in experiment [3] was “inactive” each time.

`CCCCCN1CCC(C(=O)Nc2ccc([S+](=O)([O-])Nc3nccs3)cc2)CC1`: the call in experiment [4] was inactive. For the same compound, the Potency result in experiment [5], in experiment [6] and in experiment [3] was “inactive” in each case.

For `O=C(Nc1ccc([S+](=O)([O-])Nc2nccs2)cc1)c1ccn[nH]1`, the compound was classed as inactive in experiment [4]. Besides, the Potency result in experiment [5], in experiment [6] and in experiment [3] was “inactive” each time.

In the case of `O=S(=O)(Nc1nc(CN2CCOCC2)nc2sc3c(c12)CCCC3)c1ccc2ccccc2c1`, the compound was classed as inactive in experiment [4]. Also, the Potency entry in experiment [5] and in experiment [3] was “inactive” in each case. For the same compound, the Potency in experiment [6] was 24.3 µM (active).

Regarding `Clc1nc(CN2CCOCC2)nc2sc3c(c12)CCC3`, in experiment [4], the result was inactive. Moreover, the Potency entry in experiment [5], in experiment [6] and in experiment [3] was “inactive” each time.

Turning to `Cc1ccc(S(=O)(=O)Nc2cnccc2C(=O)Nc2ccc(-n3cncn3)cc2)cc1`, in experiment [4], the call was inactive. The Potency result in experiment [3] is “inactive”.

Take `O=c1[nH]c(CCl)nc2sc3c(c12)CCCC3`: in experiment [4], the outcome was inactive. Also, in experiment [5], the Potency is 10.5 µM (active). Further, the Potency entry in experiment [6] and in experiment [3] was “inactive” each time.

In the case of `Cc1ccc(-c2cc(C(=O)N3CC[S+](=O)([O-])CC3)c3ccccc3n2)cc1C`, the compound was called inactive in experiment [4]. The Potency result in experiment [5], in experiment [6] and in experiment [3] was “inactive” in each case.

For the compound `O=C(Cc1nc2ccc(Cl)cc2[nH]1)Nc1ccc(S(=O)(=O)Nc2nccs2)cc1`, the compound was classed as inactive in experiment [4]. In addition, the Potency result in experiment [5] and in experiment [3] was “inactive” each time. The Potency in experiment [6] was 30.6 µM (active).

For the compound `COCCN(CCOC)c1nc(C)nc2c1nc(-c1ccccc1)n2CC1CCN(C)CC1`, the call in experiment [1] was inactive. In addition, the Potency entry in experiment [2] and in experiment [3] was “inactive” each time.

On to `Cc1ccc(-c2cc(C(=O)Nc3ccc(-c4nn[nH]n4)cc3)c3ccccc3n2)cc1C`, for which the result in experiment [4] was inactive. The Potency result in experiment [5] and in experiment [3] was “inactive” throughout. In addition, the Potency in experiment [6] is 4.85 µM (active).

As for `Cc1ccc(S(=O)(=O)Nc2cnccc2C(=O)NCc2ccccc2)cc1`, the outcome in experiment [4] was inactive. The Potency result in experiment [5] and in experiment [3] was “inactive” each time.

For `Cc1ccc(S(=O)(=O)Nc2cnccc2C(=O)Nc2ccc(S(=O)(=O)Nc3nccs3)cc2)cc1`, the outcome in experiment [4] was inactive. Besides, the Potency entry in experiment [5] and in experiment [3] was “inactive” each time. The Potency in experiment [6] is 19.3 µM (active).

Take `Cc1ccc(S(=O)(=O)Nc2cnccc2C(=O)Nc2ccccc2)cc1`: the result in experiment [4] was inactive. In addition, the Potency result in experiment [5] and in experiment [3] was “inactive” throughout.

With `O=C(Nc1nc(-c2ccccc2)cs1)c1ccncc1NS(=O)(=O)c1cccnc1`, in experiment [4], the compound was classed as inactive. Further, the Potency result in experiment [5] and in experiment [3] was “inactive” each time. Further, the Potency in experiment [6] is 2.73 µM (active).
